Data on 40 compounds can be found in PubChem BioAssay (Tox21).

The structures appear in SMILES notation. Records with an inconclusive call do not appear. A call without a number means that no potency is given here. Activity calls are given as the source filed them. Calls come from the whole dose curve.

For the assay, the target named is D(2) dopamine receptor (Homo sapiens) (UniProt P14416). The assay is described as follows: Dopamine D2 receptor (DRD2) small molecule agonists, cell-based qHTS assay (AID 1963594). Note: nearly all actives have a fitted effect of over 35% in size. As to conditions: HEK293-DRD2 cAMP HTRF, agonist mode, 30 min; series mostly up to 92.4 µM; activation: at the top concentration. The source says: National Center for Advancing Translational Sciences [NCATS]
Sequence of D(2) dopamine receptor (Homo sapiens) (P14416 whole entry, looked up): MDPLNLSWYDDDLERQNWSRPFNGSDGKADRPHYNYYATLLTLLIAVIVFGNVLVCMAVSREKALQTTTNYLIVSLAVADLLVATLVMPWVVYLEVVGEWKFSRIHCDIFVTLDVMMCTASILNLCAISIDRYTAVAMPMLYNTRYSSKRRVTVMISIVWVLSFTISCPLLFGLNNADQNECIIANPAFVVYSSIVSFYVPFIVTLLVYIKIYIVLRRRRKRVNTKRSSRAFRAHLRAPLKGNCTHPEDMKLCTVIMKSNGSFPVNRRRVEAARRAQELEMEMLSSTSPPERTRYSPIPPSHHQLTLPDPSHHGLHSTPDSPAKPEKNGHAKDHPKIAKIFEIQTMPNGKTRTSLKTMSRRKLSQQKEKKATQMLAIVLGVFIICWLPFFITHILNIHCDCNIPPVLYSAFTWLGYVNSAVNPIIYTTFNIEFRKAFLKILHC
Division of Preclinical Innovation [DPI]
U.S. Environmental Protection Agency [EPA]
National Institutes of Environmental Health Sciences [NIEHS]
National Toxicology Program [NTP]
U.S. Food and Drug Administration [FDA]
DRD2 is the D2 subtype of the dopamine receptor, which is coupled to Gi subtype of G protein-coupled receptor. This G protein-coupled receptor inhibits adenylyl cyclase activity. The DRD2-HEK293 cell line stably expressing D2 dopamine receptor can be used for screening agonists and antagonists of interactions between D2 and its ligands. The Hek293-DRD2 cAMP assay is based on HTRF technology. It measures changes of cAMP accumulation in response to Gi coupled GPCR activation or inhibition.
Tox21 Assay Protocol Summary:
DRD2-Hek293 cells were dispensed at 600 cells/3uL/well in 1536-well white plates using a Multidrop Dispenser. After the assay plates were incubated at a 37 C/5% CO2 incubator for 24 h, 1 uL of Ro20-1724 at final concentration of 0.1 mM was transferred to the assay plate by a Flying Reagent Dispenser. Following Ro20-1724 addition, 23 nL of compound dissolved in DMSO, positive controls or DMSO only was added to the assay plates via Wako pintool station. The assay plates were incubated at room temperature for 10 min. Next, 1 uL of NKH477 at 200nM was added into the plates. After the assay plates were incubated at room temperature for an additional 30 min, 2.5 ul/well of cAMP-d2 and 2.5 ul/well of anti-cAMP-cryptate were added respectively into the assay plates using a Flying Reagent Dispenser. The plates were incubated at room temperature for 1 h. The fluorescence intensity in the plates was measured at 340 nm excitation and 665 & 620 nm emission by an Envision plate reader.
On to `Nc1ccc(O)c(C(=O)O)c1`, for which the “activation” value was -2.33% [at 42.5 µM] (inactive).
For `CC(CCl)OP(=O)(OC(C)CCl)OC(C)CCl` (stereo not given), the Potency result was “inactive”.
As to `NC(=O)N/N=C/c1ccc([N+](=O)[O-])o1`, the “activation” value was -3.29% (inactive).
`O=c1oc(=O)c2cc3c(=O)oc(=O)c3cc12`: the Potency result was “inactive”.
Same read-out and setting: then `C=C(C)C(=O)OCCCCCC`, with “inactive”.
For the compound `CC(=O)Oc1ccc(C(c2ccc(OC(C)=O)cc2)c2ccccn2)cc1`, the Potency result is “inactive”.
In the case of `CCC1(c2ccccc2)C(=O)NCNC1=O`, the Potency entry was “inactive”.
Still for that read-out and setting: then `Cn1cc[nH]c1=S`, with “inactive”.
The same measure, in the same setting: then `O=C1C(c2[nH]c3ccccc3c2O)=Nc2ccccc21`, with “inactive”.
Take `CCCCCCCCCC`: the Potency entry was “inactive”.
As to `C=CCc1ccc(O)c(OC)c1`, the Potency result is “inactive”.
On the same count and under the same terms, then `CC[C@H](C)C(=O)O[C@H]1C[C@@H](C)C=C2C=C[C@H](C)[C@H](CC[C@@H]3C[C@@H](O)CC(=O)O3)[C@H]21`, with “inactive”.
Regarding `OB(O)O`, the Potency result was “inactive”.
Turning to `C=CC(C)CCCC(C)(C)O` (stereo not given), the Potency entry was “inactive”.
For the compound `C=C(C#N)C(=O)OCC`, the Potency result is “inactive”.
Take `CCCCC(CC)CO` (stereo not given): the “activation” value was -2.3% (inactive).
For `CCN(CCN)c1cccc(C)c1`, the Potency result was “inactive”.
For `O=C(OCc1ccccc1)c1ccccc1O`, the Potency entry is “inactive”.
On to `c1ccc2n[nH]nc2c1`, for which the Potency entry was “inactive”.
Consider `CC1CCC2CC1C2(C)C` (stereo not given), for which the Potency entry is “inactive”.
For the compound `C1CCCNCC1`, the Potency result is “inactive”.
In the case of `O=S(=O)(O)c1ccc2ccccc2c1`, the Potency result was “inactive”.
On the same count and under the same terms, then `CCCCCCCCCCCCCCCO`, with “inactive”.
Turning to `CCCCCC/C=C/CCCCCCCC(=O)O`, the Potency result is “inactive”.
`CC(=O)C1=C(C)[C@@H]2C[C@@]3(C1)[C@H](C)CC[C@H]3C2(C)C`: the Potency result is “inactive”.
On the same count and under the same terms, then `C=CCNC(N)=S`, with “inactive”.
For `CCCCC(CC)COC(=O)CS` (stereo not given), the Potency result is “inactive”.
`Cc1ncc([N+](=O)[O-])n1C`: the Potency result is “inactive”.
In the case of `C#CCN(C)Cc1ccccc1`, the Potency result is “inactive”.
For the compound `CCc1ccc(CCOc2ccc(CC3SC(=O)NC3=O)cc2)nc1` (stereo not given), the Potency result was “inactive”.
Same read-out and setting: then `OC[C@]1(O)OC[C@@H](O)[C@H](O)[C@@H]1O`, with “inactive”.
Same read-out and setting: then `CCCCC(CC)C(=O)O` (stereo not given), with “inactive”.
On to `OCc1cccnc1`, for which the Potency result was “inactive”.
Turning to `NC(N)=NC(=O)c1nc(Cl)c(N)nc1N`, the Potency result is “inactive”.
Still for that read-out and setting: then `CCCOCC(C)O` (stereo not given), with “inactive”; and `CCc1cccc(C)c1N`, with “inactive”.
As for `CC(=O)[C@H]1CC[C@H]2[C@@H]3CC=C4C[C@@H](O)CC[C@]4(C)[C@H]3CC[C@]12C`, the Potency result was “inactive”.
Same read-out and setting: then `CN(C)CCN(Cc1cccs1)c1ccccn1`, with “inactive”; and `CC(=O)OC/C=C(\C)CCC=C(C)C`, with “inactive”; and `O=C(O)CCCCC1CCSS1` (stereo not given), with “inactive”.
